# Screens: PubChem BioAssay, NMMLSC
# Avidin bead fluor: compound fluoresces at 488/530 nm on avidin beads. fluorescence (KMESF) at 10 µM. compound fluorescence 488/530 nm, flow cytometry; active compounds read high. AID 1775. actives 0.38% (n = 220,000); in the data active = fluorescence above about 47
# RGS4-Gao reg: human RGS4-Galphao interaction regulation; Multiplexed bead flow cytometry, RGS4-Galphao binding; actives lie on both sides; binding response (% of control), % at 10 µM; actives 0.33% (n = 220,000); AID 1415; in the data active = binding response below about 49% or above about 150%; inactive = in between;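 also: fluorescent Galphao activated with aluminum fluoride binding bead-coupled RGS4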
# Target sequence (P09471 whole entry, looked up): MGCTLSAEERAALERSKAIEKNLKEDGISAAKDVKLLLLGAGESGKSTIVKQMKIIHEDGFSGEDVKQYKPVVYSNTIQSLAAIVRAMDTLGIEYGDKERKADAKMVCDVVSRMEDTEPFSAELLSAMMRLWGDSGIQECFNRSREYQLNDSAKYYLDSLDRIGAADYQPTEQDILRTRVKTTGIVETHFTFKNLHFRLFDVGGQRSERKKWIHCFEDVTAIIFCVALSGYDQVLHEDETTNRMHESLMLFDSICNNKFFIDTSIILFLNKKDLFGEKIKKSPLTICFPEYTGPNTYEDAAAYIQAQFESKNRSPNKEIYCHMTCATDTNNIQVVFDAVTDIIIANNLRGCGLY
# GSH fluor: GSH bead compound fluorescence profile; GSH beads flow cytometry, compound fluorescence 488/530 nm; active compounds read high; fluorescence (KMESF) at 10 µM; actives 0.25% (n = 190,000); in the data active = fluorescence above about 89;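 also: glutathione beads carrying GST-tagged Bcl family fusion proteins plus one bare bead set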
# RGS8-Gao: modulates binding of RGS8 to human Galphao; P09471; response (percent of control binding), % at 10 µM; multiplexed bead flow cytometry; actives lie on both sides; actives 0.34% (n = 220,000); in the data active = response below about 60% or above about 140%; inactive = in between;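 also: Galphao activated as the GDP aluminium fluoride complex binding bead-coupled RGS8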
# RGS16-Gao: RGS16-Galphao interaction regulator (human). O15492+P09471. bead-based flow cytometry RGS16-Galphao binding, fluorescence; actives lie on both sides. binding response (% of control), % at 10 µM. actives 0.38% (n = 220,000). AID 1441; call rule not given here;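 also: Galphao activated by GDP with aluminum fluoride before binding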
# Target sequence (O15492 whole entry, looked up): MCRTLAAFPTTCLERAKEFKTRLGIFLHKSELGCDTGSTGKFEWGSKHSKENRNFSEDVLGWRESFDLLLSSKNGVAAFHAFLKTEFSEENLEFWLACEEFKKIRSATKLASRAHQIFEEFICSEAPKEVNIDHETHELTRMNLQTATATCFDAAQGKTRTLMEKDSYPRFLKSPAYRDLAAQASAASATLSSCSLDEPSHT
# Target sequence (P09471 whole entry, looked up): as the sequence (P09471 whole entry, looked up) above
# RGS7-Gao reg: modulates binding of RGS7 to human Galphao. binding response (% of control), % at 10 µM. actives 0.35% (n = 220,000). AID 1439. Multiplexed bead flow cytometry; actives lie on both sides. P09471; in the data active = binding response below about 49% or above about 150%; inconclusive = no clear call, values can overlap the other calls; inactive = in between;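 also: fluorescent Galphao held in activated GDP-AlF4 state binding bead-coupled RGS7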
# Hits are given with their value; - = inactive; ? = inconclusive; . = not tested or not shown; + = active, no number; ! = a repeat was not active; [ ] = another dose, or the depositor's remark. Sampled rows, rich in hits. Any-hit rate of the full collection: about 1.2%.
SMILES,Avidin bead fluor,RGS4-Gao reg,GSH fluor,RGS8-Gao,RGS16-Gao,RGS7-Gao reg
CCS(=O)(=O)n1nc(-c2ccco2)nc1N,-,-,-,-,-,-
O=c1c([N+](=O)[O-])cc(C(F)(F)F)cn1Cc1c(Cl)cccc1Cl,-,-,-,-,-,-
Cc1cc(N2CCOCC2)c2c(N)c(C)cc(C)c2n1,61,-,-,-,-,-
CC(=O)NNc1cc(N2CCOCC2)nc(N2CCOCC2)n1,-,-,-,-,-,?
N#Cc1c(NC(=O)C2CCCO2)sc2c1CCCCCC2 (stereo unspecified),-,-,-,-,-,-
Cc1ccc(C(C(=O)NC2CCCC2)N(C(=O)Cc2cccs2)c2cccc(C)c2C)o1 (stereo unspecified),-,-,-,-,-,-
COc1cc(-c2csc(N3CCOCC3)n2)cc(OC)c1OC,-,-,263,-,-,-
NC(=O)NC(=O)COC(=O)CNS(=O)(=O)c1ccc(F)c(F)c1F,-,-,.,-,-,?
O=C(O)C1C2C=CC(C2)C1C(=O)NCCc1cccc(Cl)c1 (stereo unspecified),48,-,-,-,-,-
Clc1ccccc1CN1CCN(/N=C/C=C/c2ccco2)CC1,-,-,.,-,-,?
CCN(CC)CCNc1nc(-c2ccco2)c2c(c1C#N)CC(C)(C)OC2,48,-,-,-,-,-
CCN(CC)CCCNC(=O)CSc1nc2c(c(C(F)(F)F)n1)CCc1ccccc1-2,64,-,-,-,-,?
Cc1ccc(-c2nc3cccnc3s2)cc1NS(C)(=O)=O,-,-22,-,2.3,-19,-31
COc1ccccc1-c1nc2ccccc2c(=O)n1NC(=O)c1cccs1,-,-,108,-,-,-
CC(Nc1ccc2c(c1)OCCO2)C(=O)N1c2ccccc2CC1C (stereo unspecified),-,-,-,-,-,-
COc1ccccc1NS(=O)(=O)c1cccc(-n2c(O)c(C=Nc3ccccc3C(=O)O)c3ccccc3c2=O)c1,-,-,.,-,-,?
CCOc1ccc(NC(=S)N2CCN(CCN3C(=O)c4cccc5cccc(c45)C3=O)CC2)cc1,51,-,-,-,-,-
O=C(CN1CCOCC1)NCc1ccccc1,62,-,-,-,-,-
N#Cc1ccc(COC(=O)C2CCC(=O)N2)cc1 (stereo unspecified),-,-,258,-,-,-
COc1ccc(N(CC(=O)Nc2cc(C)on2)S(=O)(=O)c2cc(C)ccc2C)cc1,-,-,-,-,-,-
CCN(CC)C(=O)CSc1nc(O)cc(=O)n1C,-,-,-,-,-,-
COc1ccc(NS(=O)(=O)c2ccc3c(c2)CCO3)cc1,61,-,.,-,-,?
O=C(Cn1c(=O)sc2ccccc21)Nc1ccc(S(=O)(=O)N2CCCC2)cc1,-,-,-,-,-,-
N#Cc1ccccc1Sc1ccccc1N,-,20,-,12,0.4,14
O=C(COc1ccccc1)NC1CCCc2ccccc21 (stereo unspecified),-,-,-,-,-,-
SMILES,Avidin bead fluor,RGS4-Gao reg,GSH fluor,RGS8-Gao,RGS16-Gao,RGS7-Gao reg
CCCn1c(CN2CCN(C)CC2)nc2ccccc21,-,23,-,13,14,16
COC(=O)c1sc2nc(CN3CCOCC3)nc(N3CCOCC3)c2c1C,-,-,-,-,-,-
CCc1nnc(NC(=O)CCN2C(=O)CCC2=O)s1,-,-,264,-,-,-
COc1ccc(NC(=O)COC(=O)[C@@H](NC(=O)c2c(F)cccc2F)C(C)C)cc1,-,150[activator],-,142[activator],-,164[activator]
Cc1ccc(Cl)cc1NC(=O)COC(=O)CC1CC2CCC1C2 (stereo unspecified),-,-,262,-,-,-
Cn1nc(C(F)(F)F)c(-c2ccccc2)c1NC(=O)c1ccco1,-,-,.,-,-,?
Cc1cc(C)c[n+](-c2nc3ccccc3nc2C(=C=[N-])C#N)c1,-,-,238!,-,-,-
CCN(CC)c1ccc(/C=N/NC(=O)OC(C)(C)C)cc1,-,-,.,-,-,?
CCn1c(N)c(C(=O)NC)sc1=S,-,-,87,-,-,-
O=C(O)c1ccccc1NS(=O)(=O)c1ccc2c3c(cccc13)C(=O)N2,75,-,-,-,-,-
O=C(Nc1c(C(=O)Nc2cccc3ccccc23)cnn1-c1ccccc1)c1ccco1,-,-,99,-,-,-
C#CCOCCOCCOCCNc1nc(N2CCN(C(=O)[C@H](CCCCN)n3cc([C@@H](N)C(C)CC)nn3)CC2)nc(N2CCN(C(=O)[C@H](CCCCN)n3cc([C@@H](N)CC(C)C)nn3)CC2)n1 (stereo partly specified),-,-,-,-,-,-
Nn1c(-c2ccccc2Cl)nnc1-c1ccccc1Cl,-,-,102,-,-,-
CCCCn1c(N)c(N(Cc2ccccc2OC)C(=O)COc2ccccc2C#N)c(=O)[nH]c1=O,-,-,.,-,-,?
Cc1cc(C(=O)CNCc2ccco2)c(C)n1-c1ccc(F)cc1,-,-,248,-,-,-
CC(C)Cn1c(=O)c2c(nc3n2CCCN3CCc2ccccc2)n(C)c1=O,-,-,257,-,-,-
CCOC(=O)CN1N=C(/C=C/c2ccc(C(C)C)cc2)CCC1=O,-,-,-,-,-,-
CC(=O)c1ccc(NS(=O)(=O)c2ccccc2)cc1,49,-,-,-,-,-
CC(=O)NC12CC3CC(C1)CC(C(=O)OCC(=O)Nc1ncc(Cl)c(C)c1Cl)(C3)C2,-,-,262,-,-,-
O=C(NNS(=O)(=O)c1ccc(F)cc1)c1ccc(S(=O)(=O)N2CCCCC2)cc1,-,-,-,-,-,-
Cc1ccsc1/C=N/n1c(-c2cc(-c3ccccc3)n[nH]2)n[nH]c1=S,-,-,.,-,-,?
O=C(Nc1ccc(S(=O)(=O)N2CCOCC2)cc1)c1ccc(Cl)cc1,-,-,.,-,-,?
CC(C)(C)c1ccccc1NC(=S)NC1CCCCC1,-,-,-,-,-,-
Cc1ccc2c(c1)NC(=O)C(CC(=O)NCc1ccc(F)cc1)O2 (stereo unspecified),-,-,-,-,-,-
O=C(CSc1nnc(-c2c[nH]c3ccccc23)o1)N1CCCCC1,57,-,-,-,-,-
SMILES,Avidin bead fluor,RGS4-Gao reg,GSH fluor,RGS8-Gao,RGS16-Gao,RGS7-Gao reg
Cc1cc(=O)[nH]c(SCC(=O)Nc2cccc3ccccc23)c1C#N,132,224[activator],-,-,219[activator],184[activator]
S=C(Nc1ccc2nc(-c3ccccn3)c(-c3ccccn3)nc2c1)N1CCCCC1,-,-,-,-,-,-
COc1ccc(NC(=O)c2coc3ccccc23)cc1OC,-,-,259,-,-,-
Cc1nc(CCNC(=O)CC2C(=O)NCCN2Cc2ccc(F)cc2)sc1C (stereo unspecified),-,-,-,-,-,-
Cc1ccc(CNc2ncnc(N)c2[N+](=O)[O-])cc1,-,-,-,-,-,-
C=CCN(CC=C)C(=O)c1ccc(OC2CCN(S(=O)(=O)N(C)C)CC2)cc1,-,-,-,-,-,-
CCOCCCNC(=O)c1ccc(N2CCOCC2)c(NS(=O)(=O)c2ccc(OC)cc2)c1,-,-,-,-,-,-
